The record followed here is PubChem BioAssay (NCATS).

Common to all, as to test: Primary qHTS to identify gynecologic anti-cancer compounds using libraries of approved drugs and bioactive compounds (AID 1345084); also: nearly all actives have a fitted effect of over 55% in size
Background: In qHTS, concentration-response curves come from the screen itself.

In one assay the test system is CAOV3. Particulars: Gynecologic cancer cell panel viability, ATPlite luminescence, 48 h; series mostly up to 57.5 µM. In outline:
(§1)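 Five-concentration response, 48 h; readout is ATP-driven luciferase luminescence.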
On the technique in general: Cellular ATP, detected with luciferase, serves as a proxy for viable cell number.

Another assay deals with CASKI. To be noted: Gynecologic cancer cell panel viability, ATPlite luminescence, 48 h; series mostly up to 57.5 µM. The method in brief: as §1
The next assay deals with Es-2. To be noted: Gynecologic cancer cell panel viability, ATPlite luminescence, 48 h; series mostly up to 57.5 µM. In outline:
as §1

In the next assay the test system is HeLa. Particulars: Gynecologic cancer cell panel viability, ATPlite luminescence, 48 h; series mostly up to 57.5 µM. In outline: as §1
Another assay has as its system Hek293T. To be noted: Gynecologic cancer cell panel viability, ATPlite luminescence, 48 h, control line for the selectivity index; series mostly up to 57.5 µM. In outline:
as §1

The subject of a further assay is JEG-3. Particulars: Gynecologic cancer cell panel viability, ATPlite luminescence, 48 h; series mostly up to 57.5 µM. In outline: as §1
The subject of a further assay is OV90. Particulars: Gynecologic cancer cell panel viability, ATPlite luminescence, 48 h; series mostly up to 57.5 µM. In outline: as §1
The next assay deals with PA-1. Particulars: Gynecologic cancer cell panel viability, ATPlite luminescence, 48 h; series mostly up to 57.5 µM. In outline: as §1
The subject of a further assay is SKOV3. To be noted: Gynecologic cancer cell panel viability, ATPlite luminescence, 48 h; series mostly up to 57.5 µM. In outline: as §1
In another assay the test system is Tov-21-G. Particulars: Gynecologic cancer cell panel viability, ATPlite luminescence, 48 h; series mostly up to 57.5 µM. In outline:
as §1

Each structure is given as a SMILES string. Records with an inconclusive call do not appear. Active and inactive are the calls of the source. Calls follow the shape of the dose curve; as a rule, active = well fitted cell-killing curve with a large enough effect; inconclusive = small, poorly fitted or top-dose-only effect, or effect the other way; inactive = flat fitted curve, though single readings scatter.
Potency is read from the fitted curve at half-maximal effect.

As to `Oc1cccc2cccnc12`, the Potency entry in the assay on CAOV3, with CASKI, with Es-2, in the assay on HeLa, in the assay with Hek293T and in the assay with JEG-3 was “inactive” in each case. Besides, the Potency entry in the assay on OV90, in the assay with PA-1, in the assay with SKOV3 and in the assay on Tov-21-G was “inactive” each time.

As to `c1ccc2c(c1)Nc1ccccc1S2`, the Potency result in the assay on CAOV3, in the assay with CASKI, in the assay on Es-2, in the assay with HeLa, in the assay on Hek293T and with JEG-3 was “inactive” in each case. Moreover, the Potency entry in the assay with OV90, with PA-1, in the assay on SKOV3 and with Tov-21-G was “inactive” each time.

Take `CC(O)(CS(=O)(=O)c1ccc(F)cc1)C(=O)Nc1ccc(C#N)c(C(F)(F)F)c1` (stereo not given): the Potency entry in the assay on CAOV3, with CASKI, with Es-2, in the assay with HeLa, in the assay on Hek293T and with JEG-3 was “inactive” throughout. Also, the Potency result in the assay on OV90, with PA-1, in the assay on SKOV3 and with Tov-21-G was “inactive” in each case.

As for `CC(C)=CC1C(C(=O)OCc2cccc(Oc3ccccc3)c2)C1(C)C` (stereo not given), the Potency entry with CAOV3, in the assay with CASKI, with Es-2, in the assay with HeLa, in the assay with Hek293T and in the assay with JEG-3 was “inactive” in each case. Besides, the Potency entry in the assay on OV90, with PA-1, with SKOV3 and in the assay on Tov-21-G was “inactive” in each case.

Take `Cc1ncc(CNC(=O)N(CCCl)N=O)c(N)n1`: the Potency entry in the assay with CAOV3, in the assay with CASKI, with Es-2, in the assay with HeLa, in the assay on Hek293T and in the assay on JEG-3 was “inactive” throughout. Moreover, the Potency result in the assay with PA-1, with SKOV3 and with Tov-21-G was “inactive” throughout. For the same compound, the Potency in the assay with OV90 was 35.5 µM (active).

Consider `NCC(O)c1ccc(O)cc1` (stereo not given), for which the Potency entry in the assay on CAOV3, with CASKI, in the assay with Es-2, in the assay with HeLa, with Hek293T and in the assay with JEG-3 was “inactive” throughout. In addition, the Potency entry in the assay on OV90, in the assay on PA-1, with SKOV3 and with Tov-21-G was “inactive” each time.

As to `CCN(CC)CCOC(=O)C(O)(c1ccccc1)c1ccccc1`, the Potency entry in the assay on CAOV3, in the assay with CASKI, with Es-2, in the assay on HeLa, in the assay with Hek293T and in the assay with JEG-3 was “inactive” throughout. Besides, the Potency entry with OV90, in the assay on PA-1, with SKOV3 and in the assay with Tov-21-G was “inactive” in each case.

As to `CCCN1CCC[C@@H]2Cc3nc(N)ncc3C[C@H]21`, the Potency entry in the assay with CAOV3, in the assay on CASKI, in the assay with Es-2, with HeLa, with Hek293T and with JEG-3 was “inactive” each time. The Potency result in the assay on OV90, with PA-1, in the assay with SKOV3 and with Tov-21-G was “inactive” each time.

Turning to `CCN(CC)CCN1C(=O)CN=C(c2ccccc2F)c2cc(Cl)ccc21`, the Potency entry with CAOV3, with CASKI, in the assay with Es-2, with HeLa, in the assay with Hek293T and in the assay on JEG-3 was “inactive” throughout. Further, the Potency result with OV90, in the assay with PA-1, in the assay with SKOV3 and in the assay with Tov-21-G was “inactive” each time.

Regarding `CCOP(=S)(OCC)Oc1cc(C)nc(C(C)C)n1`, the Potency result in the assay with CAOV3, with CASKI, in the assay on Es-2, with HeLa, in the assay with Hek293T and in the assay on JEG-3 was “inactive” each time. Also, the Potency result in the assay on OV90, with PA-1, in the assay on SKOV3 and in the assay on Tov-21-G was “inactive” in each case.

Take `Cc1cccc(C)c1NC(=O)CN1CCCC1=O`: the Potency result in the assay with CAOV3, in the assay with CASKI, in the assay on Es-2, with HeLa, with Hek293T and with JEG-3 was “inactive” throughout. For the same compound, the Potency entry in the assay with OV90, with PA-1, with SKOV3 and in the assay on Tov-21-G was “inactive” each time.

With `Cc1ccc(-c2nc3ccc(C)cn3c2CC(=O)N(C)C)cc1`, the Potency entry in the assay on CAOV3, in the assay on CASKI, in the assay on Es-2, in the assay with HeLa, in the assay on Hek293T and with JEG-3 was “inactive” in each case. Also, the Potency entry in the assay with OV90, with PA-1, in the assay on SKOV3 and with Tov-21-G was “inactive” in each case.

Take `CN(C)[C@@H]1C(=O)C(C(N)=O)=C(O)[C@@]2(O)C(=O)C3=C(O)c4c(O)cccc4[C@@](C)(O)[C@H]3C[C@@H]12`: the Potency result in the assay on CAOV3, with CASKI, with Es-2, with HeLa, in the assay with Hek293T and with JEG-3 was “inactive” in each case. Further, the Potency result in the assay with OV90, in the assay with PA-1, with SKOV3 and in the assay with Tov-21-G was “inactive” in each case.

As to `CN1CCN(C(=O)O[C@H]2c3nccnc3C(=O)N2c2ccc(Cl)cn2)CC1`, the Potency entry with CAOV3, in the assay with CASKI, in the assay on Es-2, with HeLa, with Hek293T and with JEG-3 was “inactive” throughout. The Potency result in the assay with OV90, in the assay on PA-1, in the assay on SKOV3 and in the assay on Tov-21-G was “inactive” throughout.

Take `CC(C)(N)Cc1ccc(Cl)cc1`: the Potency result in the assay with CAOV3, with CASKI, in the assay with Es-2, in the assay with HeLa, in the assay on Hek293T and with JEG-3 was “inactive” in each case. Also, the Potency entry in the assay with OV90, in the assay on PA-1, in the assay with SKOV3 and in the assay with Tov-21-G was “inactive” each time.

As for `CC[C@@H](CO)NC(=O)[C@@H]1C=C2c3cccc4c3c(cn4C)C[C@H]2N(C)C1`, the Potency result in the assay with CAOV3, with CASKI, in the assay on Es-2, with HeLa, with Hek293T and in the assay on JEG-3 was “inactive” each time. Further, the Potency entry with OV90, with PA-1, in the assay on SKOV3 and in the assay on Tov-21-G was “inactive” throughout.
